According to PubChem BioAssay AID651898 (Broad Institute, 2012):
This is one part of the list. The source made the active and inactive calls. How the calls were made is not given here.

Assay: cytotoxicity in HepG2 cells, dose response, cytotoxicity control, cell-based, plate reader, cherry-pick, two tests (AID 651898)
Conditions: max activity: at 12 µM, test 1 unless noted; series mostly up to 26 µM

**Q.** With `CCCOc1ccc2c3c(c(=O)oc2c1OCCC)CCC3` as the compound, how does the max activity read?
**A.** The max activity was 27.7% [at 26 µM, test 1] (inactive).

**Q.** With `C=C(C)CSc1nc(N)c2c3c(sc2n1)CCC3` as the compound, how does the max activity read?
**A.** Its max activity is -7.76% [at 1.6 µM, test 1] (inactive).

**Q.** With `C=CCn1c(SCc2c(C(=O)OC)sc(N)c2C(=O)OC)nnc1-c1ccc(Cl)cc1` as the compound, how does the max activity read?
**A.** The max activity was -11.6% [at 1.6 µM, test 1] (inactive).

**Q.** For `Cc1nc(=O)c(-c2ccccc2)c(C)n1-c1ccc(Br)cc1`, which max activity is on record?
**A.** The max activity was 19% (inactive).

**Q.** For `Cc1nc2nc(SCC(=O)NCc3ccco3)nn2c(C)c1Cc1ccccc1`, which max activity is on record?
**A.** The max activity was 6.48% [at 0.195 µM, test 1] (inactive).

**Q.** With `Cn1c(=O)c2c(nc(OCc3cccnc3)n2Cc2ccccc2)n(C)c1=O` as the compound, how does the max activity read?
**A.** Its max activity is -11.3% [at 26 µM, test 1] (inactive).

**Q.** For `CN1c2ccc(-c3ccccc3)cc2[C@H]2[C@H](CCN2C(=O)Cc2ccccn2)[C@H]1CO`, which max activity is on record?
**A.** Its max activity is 20.8% [measured here: replicate test 2 max activity, at 23.5 µM, test 2].

**Q.** And the outcome?
**A.** The outcome was “inactive”.

**Q.** For `CC(=O)CSc1nnc(CSc2ncccn2)n1C1CCCCC1`, which max activity is on record?
**A.** The max activity was 18.7% [at 1.6 µM, test 1] (inactive).

**Q.** With `CS(=O)(=O)N1[C@H](C(=O)NCc2ccncc2)[C@@H](CO)[C@@H]2Cn3c(ccc(C4=CCCCC4)c3=O)[C@@H]21` as the compound, how does the max activity read?
**A.** The max activity was -13.1% [measured here: replicate test 2 max activity, at 3 µM, test 2].

**Q.** And the outcome?
**A.** Its outcome is “inactive”.

**Q.** For `Cc1ccc(Cc2c(C)nc3nc(SCC(=O)NCCN4CCOCC4)nn3c2C)cc1`, which max activity is on record?
**A.** Its max activity is -6.95% [at 0.38 µM, test 1] (inactive).

**Q.** For `Cc1c2cnn(CC(=O)NCc3ccccn3)c(=O)c2c(C)n1Cc1ccc(Cl)cc1`, which max activity is on record?
**A.** The max activity was 24.2% [at 26 µM, test 1] (inactive).

**Q.** Which max activity does the source give for `CC(=O)O[C@]1(C(C)=O)CC[C@H]2[C@@H]3C=C(C)C4=CC(=O)CC[C@]4(C)[C@H]3CC[C@@]21C` here?
**A.** The max activity was 5.11% [at 1.6 µM, test 1] (inactive).

**Q.** For `COc1cc(-c2n[nH]c(=S)n2Cc2ccccc2)cc(OC)c1OC`, which max activity is on record?
**A.** Its max activity is -15.9% (inactive).

**Q.** Which outcome does the source give for `CCC(CO)Oc1cc(NC(=O)c2cccc(F)c2)c2ncn(C(C)C)c2c1` (stereo not given) here?
**A.** The outcome was “inactive”.

**Q.** And the max activity?
**A.** Its max activity is 10.6% [measured here: replicate test 2 max activity, at 0.195 µM, test 2].

**Q.** With `CC1(C)CC(=O)C=C(c2ccc3ncccc3c2)C1` as the compound, how does the max activity read?
**A.** Its max activity is -17% (inactive).

**Q.** With `O=C(CSc1n[nH]c(-c2cccnc2)n1)Nc1ccnc2ccccc12` as the compound, how does the max activity read?
**A.** The max activity was 8.04% (inactive).

**Q.** With `O=C(c1ccncc1)N1CC[C@@H]2[C@H]1c1cc(Br)ccc1N[C@@H]2CO` as the compound, how does the max activity read?
**A.** Its max activity is -16.4% [measured here: replicate test 2 max activity, at 0.8 µM, test 2].

**Q.** What about the outcome of the same compound?
**A.** Its outcome is “inactive”.

**Q.** For `O=c1[nH]c(N2CCN(Cc3ccc4c(c3)OCO4)CC2)nc2c1CCCC2`, which max activity is on record?
**A.** Its max activity is -9.65% [at 0.38 µM, test 1] (inactive).

**Q.** With `COCCNC(=O)C[C@H]1CC[C@@H]2[C@H](COc3ccc(NC(=O)Nc4cccc(F)c4)cc3C(=O)N2C)O1` as the compound, how does the outcome read?
**A.** Its outcome is “inactive”.

**Q.** What about the max activity of the same compound?
**A.** The max activity was 9.85% [measured here: replicate test 2 max activity, at 3 µM, test 2].

**Q.** Which max activity does the source give for `Cc1c(OC(C)C(=O)NCC2CCC(C(=O)O)CC2)ccc2c1oc(=O)c1ccccc12` (stereo not given) here?
**A.** Its max activity is 38.2% (inactive).
